Data on 10 compounds can be found in PubChem BioAssay.

Assay [1] can be described thus: HepG2 liver cancer cell viability effects, profiling panel, resazurin fluorescence, 24 h, PK04 Diversity Set (AID 1172). The settings on record: higher = more signal.
Assay [2] in a line: basal S. cerevisiae growth modulation, no modifier, primary screen, OD600, strain BY4716, 24 h, basal condition (AID 1173). The settings on record: OD600, 24 h, higher = more signal, called active from +8 up or from −8 down.
Assay [3] can be described thus: MM1S myeloma cell viability, profiling panel, resazurin fluorescence, basal, 24 h, PK04 Diversity Set (AID 1174).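 Note: MM1S multiple myeloma cell line.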 The settings on record: higher = more signal, called active from +8 up or from −8 down. (In general: Alamar Blue is a resazurin reagent that responds to reducing activity.)
Assay [4] addresses Dihydroorotate dehydrogenase (quinone), mitochondrial (Plasmodium falciparum (isolate 3D7)) (UniProt Q08210). As to the kind of experiment: PfDHODH enzyme inhibitors, primary screen, biochemical, C-terminal His tag, absorbance 600 nm (AID 1175).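 Note: recombinant parasite enzyme with a five histidine tag at its C terminus.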 The settings on record: DCIP absorbance 600 nm, higher = more signal, called active from +8 up or from −8 down.
Assay [5] is described as follows: P. aeruginosa biofilm formation inhibitors, primary screen, strain PAO1, LB-PBS medium, absorbance 600 nm (AID 1176). The settings on record: P. aeruginosa PAO1 growth/biofilm, A600, 12 h; higher = more signal.
Assay [6] can be described thus: S. cerevisiae RM11-1a growth modifiers, primary screen, strain RM11-1a, OD600, basal, 24 h (AID 1177).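 Note: cultures grown under basal conditions with no added stressor.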 The settings on record: OD600, 24 h, higher = more signal, called active from +8 up or from −8 down.
The nature of assay [7]: E. coli acrAB mutant growth effects, primary screen, E. coli filamentation inducers, strain DRC39, OD650, 24 h (AID 1178).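 Note: growth measured as culture turbidity by optical density at 650 nm.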 The settings on record: higher = more signal, called active from +8 up or from −8 down.
Assay [8] in a line: E. coli acrAB mutant growth effects, primary screen, E. coli filamentation inducers, strain DRC39, OD650, 48 h (AID 1179).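 Note: screen aims at cell division blockers that make cells filament.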 The following applies: E. coli DRC39 delta-acrAB growth, higher = more signal, called active from +8 up or from −8 down.
Assay [9] is described as follows: RPMI8226 myeloma cell viability, profiling panel, resazurin fluorescence, basal, 24 h, PK04 Diversity Set (AID 1180).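 Note: RPMI8826 multiple myeloma cell line at 5000 cells per well.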 The settings on record: higher = more signal.
For assay [10], the target named is E3 ubiquitin-protein ligase XIAP (Homo sapiens) (UniProt P98170). As to the kind of experiment: XIAP binders, primary screen, biophysical, small-molecule microarray, fluorescence 635 nm (AID 1181).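 Note: score merges 667 nm emission and signal to noise over triplicate slides.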 The settings on record: small-molecule microarray binding, higher = more signal.
In assay [11] the test system is XIP peptide (Xip251-270) binding. The experiment in a line: small-molecule binders of XIP peptide, primary screen, biochemical, small-molecule microarray, fluorescence 635/667 nm, 0.1 µg/mL protein (AID 1182). The settings on record: fluorescent protein binding, 635 nm, higher = more signal, called active from +8 up or from −8 down.
The test system of assay [12] is XIP peptide (Xip251-270). As to the kind of experiment: small-molecule binders of XIP peptide, primary screen, biochemical, small-molecule microarray, fluorescence 635/667 nm, 0.5 µg/mL protein (AID 1183). The following applies: small-molecule microarray binding, fluorescence 635 nm; higher = more signal.
Assay [13] is described as follows: Plasmodium falciparum growth inhibition, primary screen, strain 3D7, DAPI fluorescence, 100 nL (AID 1184).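 Note: parasites grown inside human red blood cells in medium with human serum.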 The following applies: P. falciparum 3D7 growth, 3 d, higher = more signal.
Assay [14] concerns the target Homeobox protein Hox-A13 (Mus musculus) (UniProt Q62424). As to the kind of experiment: inhibitors of HoxA13-DNA binding, primary screen, biochemical, fluorescence polarization, labeled oligonucleotide (AID 1185). The settings on record: 15 min, higher = more signal, called active from +8 up or from −8 down.
Assay [15] is described as follows: inhibitors of hydroxyurea-induced Chk1 phosphorylation, primary screen, imaging, HeLa, phospho-Chk1 antibody, percent positive cells (AID 1186). The following applies: hydroxyurea-induced phospho-Chk1 immunofluorescence imaging, higher = more signal.
Assay [16] can be described thus: inhibitors of hydroxyurea-induced Chk1 phosphorylation, primary screen, imaging, HeLa, phospho-Chk1 nuclear intensity (AID 1187). The settings on record: hydroxyurea-induced phospho-Chk1 immunofluorescence imaging, higher = more signal.

Calls of active or inactive are those of the source. Unless noted, the rule behind the calls is not given here.

E3 ubiquitin-protein ligase XIAP (Homo sapiens), sequence (P98170 whole entry, looked up): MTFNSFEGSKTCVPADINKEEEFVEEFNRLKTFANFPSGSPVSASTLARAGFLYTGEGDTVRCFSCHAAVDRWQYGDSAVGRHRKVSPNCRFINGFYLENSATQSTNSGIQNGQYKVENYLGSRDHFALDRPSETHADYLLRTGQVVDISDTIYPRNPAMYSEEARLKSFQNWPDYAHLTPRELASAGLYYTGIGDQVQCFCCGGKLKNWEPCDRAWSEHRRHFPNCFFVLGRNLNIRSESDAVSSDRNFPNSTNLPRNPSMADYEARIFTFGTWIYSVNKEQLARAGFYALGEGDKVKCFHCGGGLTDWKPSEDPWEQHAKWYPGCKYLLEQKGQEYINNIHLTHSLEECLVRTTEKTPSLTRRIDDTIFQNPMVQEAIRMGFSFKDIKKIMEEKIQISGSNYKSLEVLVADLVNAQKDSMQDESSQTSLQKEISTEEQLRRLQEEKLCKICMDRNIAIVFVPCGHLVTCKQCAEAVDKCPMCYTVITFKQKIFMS
Dihydroorotate dehydrogenase (quinone), mitochondrial (Plasmodium falciparum (isolate 3D7)), sequence (Q08210 whole entry, looked up): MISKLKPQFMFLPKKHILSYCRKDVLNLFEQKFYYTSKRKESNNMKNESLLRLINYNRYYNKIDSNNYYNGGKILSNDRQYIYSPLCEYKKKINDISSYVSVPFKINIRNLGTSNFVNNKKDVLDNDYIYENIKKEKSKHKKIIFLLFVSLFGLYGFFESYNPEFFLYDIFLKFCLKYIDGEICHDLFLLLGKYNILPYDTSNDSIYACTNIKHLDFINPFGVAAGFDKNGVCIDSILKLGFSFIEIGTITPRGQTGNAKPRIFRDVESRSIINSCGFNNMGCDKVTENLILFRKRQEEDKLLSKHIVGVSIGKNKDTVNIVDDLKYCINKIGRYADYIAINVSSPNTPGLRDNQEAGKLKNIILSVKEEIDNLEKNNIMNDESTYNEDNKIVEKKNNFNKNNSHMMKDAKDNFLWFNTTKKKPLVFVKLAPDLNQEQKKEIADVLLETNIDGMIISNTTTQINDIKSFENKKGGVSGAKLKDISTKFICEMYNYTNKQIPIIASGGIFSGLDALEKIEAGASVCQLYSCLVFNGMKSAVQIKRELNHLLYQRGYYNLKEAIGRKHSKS
Homeobox protein Hox-A13 (Mus musculus), sequence (Q62424 whole entry, looked up): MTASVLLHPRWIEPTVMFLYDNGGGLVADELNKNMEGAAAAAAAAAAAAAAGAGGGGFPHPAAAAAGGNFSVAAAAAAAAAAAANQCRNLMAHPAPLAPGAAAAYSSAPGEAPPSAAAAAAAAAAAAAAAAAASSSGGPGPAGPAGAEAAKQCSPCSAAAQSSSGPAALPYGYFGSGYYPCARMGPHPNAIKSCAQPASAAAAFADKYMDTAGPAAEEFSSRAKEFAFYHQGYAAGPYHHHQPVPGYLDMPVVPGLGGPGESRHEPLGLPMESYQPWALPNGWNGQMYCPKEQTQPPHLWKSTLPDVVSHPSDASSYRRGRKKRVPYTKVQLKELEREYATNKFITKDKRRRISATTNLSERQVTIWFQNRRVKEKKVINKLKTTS

`C[N+](C)(C)CCCCNC(=O)[C@H]1C[C@H]2C(=O)N3CCC[C@H]3C(=O)N2[C@H]1c1ccc(O)cc1`: the z-score in [1] was 0.0897; in assay [2], 1.06 (inactive); in assay [3] it was -1.13 (inactive); in [5], 0.146 (inactive); in assay [6], 0.266 (inactive); in assay [7], 0.0346 (inactive). Besides, the z-score in assay [8] was -0.322 (inactive); in [9] it was -0.977; in assay [13] it was -0.0706; in assay [14] it was -0.675 (inactive); in [15] it was 0.0919 (inactive); in assay [16], -0.206 (inactive). The composite z-score in assay [4] was -30.3 (active); in assay [10], 0.455; in assay [11], 1.36 (inactive); in assay [12], 0.806.

For the compound `CCOC(=O)C1=C[C@@H](C(C)(C)C)N(S(=O)(=O)c2ccc(C)cc2)[C@H]1c1ccc(Cl)c(Cl)c1`, the z-score in assay [1] was -0.331; in assay [2], 1.63 (inactive); in assay [3], -1.01 (inactive); in assay [5] it was 0.546 (inactive); in assay [6], 1.26 (inactive); in [7] it was -0.723 (inactive). Besides, the z-score in [8] was -0.398 (inactive); in assay [9], -2.92; in assay [13], -1.96; in assay [14], -0.524 (inactive); in assay [15] it was -0.0683 (inactive); in assay [16], -0.633 (inactive). Besides, the composite z-score in [4] is 0.89 (inactive); in assay [10] it was -0.0351; in assay [11], -0.0073 (inactive); in assay [12], 0.762.

Consider `NC(=O)NCC#Cc1ccc2c(c1)[C@]1(C(=O)N2)[C@H](c2ccc(O)cc2)N2[C@H](c3ccccc3)[C@H](c3ccccc3)OC(=O)[C@H]2[C@@H]1C(=O)N1CCN(c2ncccn2)CC1`, for which the z-score in [1] was -0.271; in assay [2] it was 0.244 (inactive); in assay [3], 0.965 (inactive); in assay [5], 1.18 (inactive); in assay [6], 0.517 (inactive); in assay [7] it was 0.247 (inactive). In addition, the z-score was 0.0093 (inactive) in assay [8]; 1.24 in assay [9]; -0.136 in assay [13]; -1.61 (inactive) in [14]; 0.477 (inactive) in assay [15]; 1.04 (inactive) in [16]. Also, the composite z-score was -0.154 (inactive) in assay [4], -0.0004 in assay [10], 0.17 (inactive) in assay [11] and 0.466 in [12].

For `O=C1OCCC=C[C@H]2OC34C=CCN(CCN5CCOCC5)C(=O)[C@H]3N(CCO)C(=O)[C@@H]4C12` (stereo not given in full), the z-score was -0.0535 in [1]; -0.663 (inactive) in [2]; -1.45 (inactive) in [3]; 0.0962 (inactive) in [5]; -0.249 (inactive) in assay [6]; -1.14 (inactive) in assay [7]. Besides, the z-score in assay [8] is -0.99 (inactive); in assay [9], -0.6; in assay [13] it was 0.0863; in [14], -5.81 (inactive); in assay [15] it was -0.492 (inactive); in assay [16], -0.757 (inactive). For the same compound, the composite z-score in assay [4] is -1.85 (inactive); in assay [10] it was 0.0264; in assay [11], 0.134 (inactive); in assay [12], 0.0053.

Take `O=C(NCc1ccccc1)[C@@H]1c2ccccc2C(=O)N(C2CCCCC2)[C@H]1c1ccc(CO)cc1`: the z-score in assay [1] was -0.178; in assay [2], 0.0854 (inactive); in assay [3] it was -0.765 (inactive); in [5], 0.0993 (inactive); in assay [6], 0.138 (inactive); in [7] it was 0.0692 (inactive). Further, the z-score in assay [8] is 0.268 (inactive); in assay [9], -1.7; in assay [13], -0.667; in [14] it was -2.81 (inactive); in [15], -0.13 (inactive); in assay [16], -0.296 (inactive). Moreover, the composite z-score in assay [4] is 0.0557 (inactive); in assay [10], 0.117; in [11] it was 0.81 (inactive); in [12], 0.732.

On to `COc1cc(CO)cc(I)c1O[C@H]1C=C(C(=O)NCCO)C[C@@H](N(CCc2cccc(F)c2)C(=O)CCC2CCCC2)[C@@H]1O`, for which the z-score in assay [1] was -1.69; in assay [2], -9.37 (active); in assay [3], -3.26 (inactive); in assay [5], 1.99 (inactive); in assay [6] it was 1.99 (inactive); in assay [7], -0.0338 (inactive). Further, the z-score is -0.177 (inactive) in assay [8]; -4.07 in [9]; -2.18 in assay [13]; -6.89 (inactive) in assay [14]; 0.624 (inactive) in [15]; 0.824 (inactive) in assay [16]. The composite z-score in assay [4] is -0.459 (inactive); in assay [10] it was 0.29; in assay [11], 0.131 (inactive); in assay [12], 0.65.

In the case of `C=C(CCCC)C(=O)CC[C@H](OC(C)=O)c1ccc(CO)o1`, the z-score is -0.658 in [1]; -0.948 (inactive) in assay [2]; 0.982 (inactive) in assay [3]; -0.0221 (inactive) in [5]; 0.285 (inactive) in assay [6]; 0.668 (inactive) in assay [7]. Also, the z-score in assay [8] was -0.968 (inactive); in [9], 0.496; in [13], -1.82; in [14], -3.62 (inactive); in assay [15], -0.059 (inactive); in assay [16] it was -0.222 (inactive). Besides, the composite z-score was -1.66 (inactive) in assay [4], 0.343 in assay [10], 0.35 (inactive) in assay [11] and 0.0921 in assay [12].

For `Cc1ccc(S[C@]2(C(=O)NCCCN(C)C)CC(=O)N(C(C)C)[C@@H]2c2ccc(CO)cc2I)cc1`, the z-score in [1] is 0.533; in assay [2], -3.52 (inactive); in [3], -3.69 (inactive); in [5], 0.668 (inactive); in [6] it was -1.31 (inactive); in assay [7] it was 0.847 (inactive). Moreover, the z-score in [8] was 1.52 (inactive); in assay [9] it was -2.67; in assay [13], -0.621; in assay [14], -2.81 (inactive); in [15] it was 0.535 (inactive); in [16], 0.775 (inactive). The composite z-score is -0.0857 (inactive) in assay [4], -0.145 in [10], 0.352 (inactive) in [11] and 0.412 in assay [12].

For `O=C1O[C@H](c2ccccc2)[C@H](c2ccccc2)N2[C@H]1[C@@H](C(=O)N1CCCCCCC1)[C@]1(C(=O)Nc3ccc(C#CC4=CCCCC4)cc31)[C@H]2c1ccc(O)cc1`, the z-score in assay [1] was 0.693; in assay [2] it was -0.63 (inactive); in assay [3], -0.693 (inactive); in assay [5], 0.485 (inactive); in assay [6], -0.668 (inactive); in [7], -0.182 (inactive). Further, the z-score was -1.53 (inactive) in assay [8]; -0.0437 in [9]; -1.96 in assay [13]; 3.02 (inactive) in [14]; -0.323 (inactive) in assay [15]; -0.649 (inactive) in assay [16]. The composite z-score was -0.744 (inactive) in assay [4], 3.33 in assay [10], 8.07 (active) in assay [11] and 1 in [12].

On to `CN1C(=O)C2C(C1=O)C1C=C(c3ccc(CO)cc3)C2C(C2CC2)N1Cc1sc2ccccc2c1Cl` (stereo not given), for which the z-score in [1] is 0.0076; in assay [2] it was -1.82 (inactive); in assay [3], -5.41 (inactive); in [5], 0.255 (inactive); in [6], 1.2 (inactive); in [7], 0.225 (inactive). Further, the z-score in [8] is 0.0618 (inactive); in [9] it was -3.3; in assay [13], -1.9; in assay [14], -3.23 (inactive); in assay [15] it was 0.21 (inactive); in [16], 0.442 (inactive). The composite z-score is -1.46 (inactive) in [4], 0.262 in assay [10], 0.406 (inactive) in [11] and 0.745 in assay [12].
